# Assay results as given in PubChem BioAssay.
# Test: small-molecule microarray binders of probe aNog, primary screen, biochemical, biotinylated probe, 635/667 nm fluorescence (AID 1115);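 further: probe is biotinylated aNog protein used at 0.15 µg/mL for 1 h at 4 C; z-score combines 667 nm fluorescence of each spot with its signal to noise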
# Settings: higher = more signal
row,SMILES,composite z-score
1,COCCCNC(=O)[C@@]1(Sc2ccc(C)cc2)CC(=O)N(C2CCCCC2)[C@@H]1c1ccc(CO)cc1I,-0.631
2,[N-]=[N+]=NCc1ccccc1C[C@]1(C(=O)O)COC(c2ccc(OCCCO)cc2)=N1,-0.277
3,COC(=O)[C@@]1(Cc2ccc(OC)cc2)[C@H]2c3cc(C(=O)N(C)C)n(Cc4ccsc4Br)c3C[C@H]2CN1C(=O)c1ccccc1,1.61
4,CCCCC(=C=CC[C@@H](O)c1ccc(OCCO)cc1)C[C@@H](O)c1ccccn1,0.157
5,O=C1NC(=O)C2C1C=CC(C(O)c1cccc(O)c1)N2Nc1ccc(Cl)cc1Cl (centres undefined),-0.237
6,[N-]=[N+]=NCc1ccccc1C[C@]1(C(=O)NCc2ccccc2)N=C(c2ccc(OCCCO)cc2)O[C@H]1c1ccccc1CN=[N+]=[N-],-0.0439
7,O=C1O[C@H](c2ccccc2)[C@H](c2ccccc2)N2[C@H]1[C@@H](C(=O)N1CCN(c3ncccn3)CC1)[C@]1(C(=O)Nc3ccccc31)[C@H]2c1ccc(O)cc1,0.265
8,COC(=O)[C@@]1(Cc2ccc(F)cc2)[C@H]2c3cc(C(=O)N4CCCC4)n(CCO)c3C[C@H]2CN1C(=O)c1ccccc1,-0.662
9,O=C1NC(=O)C2C1C=CC(C(O)c1ccc(F)cc1)N2Nc1ccccn1 (centres undefined),0.147
10,CC[C@H](C)C(=O)O[C@H]1CC[C@]2(C)C3=C(CCC2C1(C)C)[C@]1(C)CC[C@H]([C@H](C)CCCC(C)C)[C@@]1(C)CC3 (some centres undefined),-0.31
11,CCCC[C@H]1OB(O)C[C@H]2C1=C(COC)C[C@H]1C(=O)C=CC(=O)[C@H]12,-0.0344
12,CCCCCCCCCCC(O)C1C=CC2C(=O)N(C)C(=O)C2N1N1CCCCC1 (centres undefined),0.715
13,C=CC[C@]1(C(=O)NCCCOC)N=C(c2ccc(OCCCO)cc2)O[C@H]1c1ccccc1,0.328
14,CC1CC/C=C\[C@H]2OC34C=CCN(c5ccc(Cl)cc5)C(=O)[C@H]3N(CCCO)C(=O)[C@]4(C)C2C(=O)O1 (some centres undefined),-0.0211
15,C=C(CC1([C@@H](NP(=O)(c2ccccc2)c2ccccc2)[C@H]2C[C@@H]2CCN(C(=O)OCC)S(=O)(=O)c2ccc(C)cc2)CC1)c1ccccc1,1.06
16,COCC1=C([C@H](O)CCc2ccccc2)[C@H](CO)n2c(=O)n(-c3ccccc3)c(=O)n2C1,-0.0927
17,COC(=O)c1ccc([C@H](NC(=O)c2ccccc2)[C@]2(C)C[C@H]2C2CCCCC2)cc1,1.68
18,COCCOC(=O)N1C(=O)[C@@]2(c3cc(C#CC4=CCCCC4)ccc31)[C@H](c1ccccc1OCCO)N1[C@H](c3ccccc3)[C@H](c3ccccc3)OC(=O)[C@H]1[C@@H]2C(N)=O,-0.512
19,C=CCC(OC(C)=O)[C@@H]1[C@@H](N(Cc2cc3ccccc3o2)C(=O)Cc2ccc(OC)cc2)c2cc(OCCCO)ccc2N1C(=O)Cc1ccc2ccccc2c1 (some centres undefined),-0.0642
20,COc1ccc([Si](C)(C)[C@H]2[C@H](CCO)O[C@@]3(C(=O)N(Cc4ccccc4)c4ccc(N(C=O)c5ccccc5)cc43)[C@@H]2C)cc1,-0.352
21,CC(C)CNC(=O)[C@@H]1c2ccccc2C(=O)N(Cc2ccccc2Cl)[C@H]1c1ccc(CO)cc1,-0.0769
22,CCCCNC(=O)c1ccc(C#C[Si](C)(C)C)c(OC(C)=O)c1,-0.185
23,COc1cc2c(cc1O)C(c1ccc(CN3CCCC3)cc1)N(Cc1cccc(OC(F)(F)F)c1)CC2 (centres undefined),0.0583
24,C=CCOC(=O)[C@H]1[C@@H]2C(=O)O[C@@H](c3ccccc3)[C@@H](c3ccccc3)N2[C@@H](c2ccc(OCCOC(=O)[C@H]3C[C@H]4C(=O)NCC(=O)N4[C@H]3c3ccc(O)cc3)cc2)[C@]12C(=O)Nc1ccc(I)cc12,-0.158
25,NC(=O)N1C(=O)C2C(C1=O)C1C=C(CCCO)C2C(c2ccc(CN3CCCC3)cc2)N1Cc1cccc(OC(F)(F)F)c1 (centres undefined),0.429
26,C=C(CCCC)C(=O)CC[C@H](OC(C)=O)c1ccccc1OCCO,-0.234
27,C=CCC(OC(C)=O)[C@@H]1[C@@H](N(Cc2cccc3ccccc23)C(=O)c2ccc(-c3ccccc3)cc2)c2cc(OCCCO)ccc2N1C(=O)c1ccc2ccccc2n1 (some centres undefined),-0.278
28,COC(=O)[C@@]1(Cc2ccccc2)[C@@H]2[C@@H](CC(=O)[C@H]2CC(=O)C(=O)N(C)C)CN1C(=O)c1ccccc1,0.859
29,COCCOC(=O)N1C(=O)[C@@]2(c3cc(C#Cc4ccc(OC)cc4)ccc31)[C@H](C(=O)Nc1nc3ccccc3s1)[C@H]1C(=O)O[C@H](c3ccccc3)[C@H](c3ccccc3)N1[C@@H]2c1ccccc1OCCO,-0.7
